Among all 420,000 compounds or so, about 50,000 (12%) were called active. Entries that show only a call come without a potency. Roughly 26% stayed inconclusive and do not appear here. Calls follow the shape of the dose curve; as a rule, active = well fitted inhibition curve with a large enough effect; inconclusive = small, poorly fitted or top-dose-only effect; inactive = flat fitted curve, though single readings scatter. The full list was thinned out, with actives kept by preference.
Test: qHTS for Inhibitors of human tyrosyl-DNA phosphodiesterase 1 (TDP1): qHTS in cells in presence of CPT; also: nearly all actives have a fitted effect of over 55% in size
Conditions: chicken DT40 Tdp1-/-;hTDP1 cells + 20 nM CPT, ATP luminescence, 48 h; series mostly up to 46.2 µM
How it was run: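 Chicken DT40 Tdp1-/- cells stably complemented with human TDP1 were seeded at 400 cells/well in medium containing 20 nM camptothecin, exposed to pin-transferred compounds, and grown at 37 °C for at least 48 hr. Viability was read as ATP luminescence.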
Potency is read from the fitted curve at half-maximal effect.

SMILES	Potency
COc1ccc(C(=O)Nc2ccnn2C2CCN(Cc3ccncc3)CC2)cc1	inactive
CCOC(=O)N1CCC(N(CCOC)C(=O)Nc2ccc(C)c(C)c2)CC1	inactive
Cc1ccc(-c2csc(C(C#N)=C(O)CN3CCN(C(=O)c4ccco4)CC3)n2)cc1	inactive
Cc1csc2nc(O)c(C(=O)NCCN3CCOCC3)c(=O)n12	inactive
CC1CCCCC1NC(=O)CN1CCC(O)(c2ccc3c(c2)OCO3)CC1 (stereo not given)	inactive
Cc1c(NC(=O)c2coc(=O)c(Br)c2)c(=O)n(-c2ccccc2)n1C	2.59 µM (active)
CC(C)(C)OC(=O)N(Cc1ccco1)S(=O)(=O)c1ccccc1Br	inactive
CS(=O)(=O)c1ccc2nc(NC(=O)C3C4C=CC(C4)C3C(=O)O)sc2c1 (stereo not given)	inactive
COc1ccc(-c2oc3ncnc(NCCCO)c3c2-c2ccc(OC)cc2)cc1	20.6 µM (active)
CCc1cc(=O)oc2cc(C)cc(OCC(=O)N3CCC[C@@H]3C(=O)O)c12	inactive
O=S(=O)(Cc1nnnn1-c1ccc(Br)cc1)c1ccc(F)cc1	inactive
O=C(c1ccc2c(c1)N(Cc1ccccc1)C(=O)c1ccccc1S2(=O)=O)N1CCC(Cc2ccccc2)CC1	8.2 µM (active)
CC(=O)NS(=O)(=O)c1ccc(N/C(N)=N/c2nc(C)cc(C)n2)cc1	inactive
CCc1cccc(NC(=O)c2cnc(N3CCOCC3)c3ccccc23)c1	20.6 µM (active)
C=CC1=C(C(=O)O)N2C(=O)[C@@H](NC(=O)/C(=N/OCC(=O)O)c3csc(N)n3)[C@H]2SC1	inactive
CCc1ccc(CN2C(=O)c3ccccc3C2C(=O)NCC2CCCO2)cc1 (stereo not given)	inactive
Cc1ccc(N2CCN(C(=O)CCc3c(C)nc4c(c3C)c(=O)n(C)c(=O)n4C)CC2)c(C)c1	inactive
O=C(Cc1ccc(S(=O)(=O)N2CCOCC2)s1)Nc1ccc(Br)c(C(F)(F)F)c1	14.6 µM (active)
O=C1c2cccc3c([N+](=O)[O-])ccc(c23)C(=O)N1CC1CCCO1 (stereo not given)	6.51 µM (active)
CCn1c(=S)[nH]c2cc(S(=O)(=O)N3CCOCC3)ccc21	inactive
Cc1nn2c(=O)cc(COC(=O)c3ccccc3NC(=O)COc3ccccc3C)nc2s1	inactive
Cc1c(NC(=O)CSc2nnnn2-c2ccc(C(=O)O)cc2)c(=O)n(-c2ccccc2)n1C	inactive
Cc1cc(C)n(-c2ccc3nncn3n2)n1	inactive
CCc1ccccc1N1C(=O)CN(S(=O)(=O)CC)CC1(C)C(=O)NC1CCCCC1 (stereo not given)	inactive
CN(CC#CCC(c1ccccc1)c1ccccc1)C(C)(C)C	12.6 µM (active)

SMILES	Potency
NC(=O)Nc1ccc(C(=O)OCC(=O)NC2CCCc3ccccc32)cc1 (stereo not given)	inactive
Cn1c(SCC(=O)N2CCCC2)nnc1-c1ccc2c(c1)OCO2	inactive
Brc1ccc(-c2n(-c3ccccn3)c3ccccc3[n+]2-c2ccccn2)cc1	18.4 µM (active)
COc1ccc(C2C3=C(CCCC3=O)N(CC(=O)O)C3=C2C(=O)CCC3)cc1	inactive
COc1cccc(CNC(=O)CN(C)S(=O)(=O)c2ccc3c(c2)c(=O)n(C)c(=O)n3C)c1	inactive
CCN(CC)CCCNC(=O)CCc1ccccc1	inactive
C#CCCCc1nc2ccccc2c(=O)n1N	inactive
O=C(NCCc1cccc(F)c1)C1CCCN(c2nc3ccccc3s2)C1 (stereo not given)	18.4 µM (active)
COc1ccc(-c2noc(CSc3nnc(-c4ccccc4)n3-c3ccc(F)cc3)n2)c(OC)c1	11.6 µM (active)
COCC(C)NCc1cc(Br)ccc1OC (stereo not given)	inactive
C=CCN1C=C(C(=O)c2ccccc2)C(=O)CC1	inactive
O=C(Nc1ccc(NC(=O)c2ccco2)c(Cl)c1)c1cccc([N+](=O)[O-])c1	inactive
Cc1cccc(NC(=O)N2CCCCCC2)c1C	inactive
CC(C)(C)NC(=O)NCc1ccco1	inactive
COc1cc2c(cc1OC)C(COc1ccc(F)cc1)N(C(=O)c1ccccc1F)CC2 (stereo not given)	18.4 µM (active)
O=C(Cn1ncc2c3ccccc3n(Cc3ccccc3)c2c1=O)NCc1ccccn1	inactive
Cc1ccc2c(=O)c(C(=O)c3cccc(Cl)c3)cn(CC(=O)NCc3ccccc3)c2n1	inactive
Cc1nn(CC(=O)N2CCN(c3cccc(C(F)(F)F)c3)CC2)c(=O)c2cc3sccc3n12	inactive
CC(=O)Nc1c(C)nn(-c2ccccc2)c1N1CCC(C(=O)Nc2cc(Cl)ccc2C)CC1	inactive
O=C1CCC[C@@H]2C[C@@]3(C[C@@H]4CCN1[C@H]24)Nc1ccccc1NC3=NCc1ccccc1	inactive
Cc1ccc(OC(=O)c2c(C)nn(-c3ccccc3)c2C)cc1	inactive
O=C(CCS(=O)(=O)c1ccccc1Cl)Nc1ccc(S(=O)(=O)Nc2ncccn2)cc1	inactive
CC(CCN1CCN=C1N(C)C)c1ccccc1 (stereo not given)	inactive
Cc1c(C)c2ccc(OCC(=O)N3CCC(C(=O)O)CC3)c(C)c2oc1=O	inactive
CS(=O)(=O)N1CCC(C(=O)N2CCN(c3ccccc3)CC2)CC1	inactive

SMILES	Potency
CCOC(=O)c1nnn(CC(=O)NC(=O)Nc2ccccc2F)c1C(=O)OCC	inactive
COc1ccc(OCCCn2cccc2/C=C2/C(=N)N3OC(C)=CC3=NC2=O)cc1	18.4 µM (active)
COc1ccc(N2CCN(Cc3nnc(-c4ccccc4)o3)CC2)cc1	inactive
Cn1ccnc1SCC(=O)Nc1ccc2c(c1)OCCO2	inactive
Cn1c(=O)c2c(nc(OCc3cccnc3)n2Cc2ccccc2)n(C)c1=O	11.6 µM (active)
COc1ccc(C)cc1S(=O)(=O)NC1CCCCC1	inactive
O=C(COc1ccc(S(=O)(=O)N2CCCC2)cc1[N+](=O)[O-])N1CCCCC1	inactive
CCCCCCC(=O)Nc1nc(C)c(-c2csc(Nc3cccc(OC)c3)n2)s1	20.6 µM (active)
COc1cc2nc(SCC(=O)Nc3ccccc3F)n3nc(-c4ccccc4)nc3c2cc1OC	inactive
O=C(Nc1ccc2oc(-c3ccc(O)c(Br)c3)nc2c1)c1cc2ccccc2o1	inactive
COc1cccc(/C=C/C(=O)Nc2ccc3c(c2)OCCO3)c1	inactive
COc1cc2nc(C#Cc3nc4cc(OC)c(OC)cc4[nH]3)[nH]c2cc1OC	inactive
COc1cc(C2C(C(=O)c3sc(C)nc3C)=C(O)C(=O)N2CCN(C)C)cc(OC)c1OC (stereo not given)	inactive
CC(C)CN(Cc1c(O)ccc2c(=O)c(-c3ccccc3)coc12)CC(C)C	5.17 µM (active)
CCN(CC)S(=O)(=O)c1cccc(C(=O)NCC(=O)OCC(=O)NCc2ccccc2)c1	inactive
CCc1ccc(OCCCn2c(CCCNC(=O)C3CCCCC3)nc3ccccc32)cc1	8.91 µM (active)
CC(C)C(=O)N1CC(=O)Nc2ccc(F)cc2C1c1ccc(F)cc1 (stereo not given)	inactive
COc1ccc(Cl)cc1NC(=O)CSc1nc(-c2cccs2)cc(C(F)(F)F)n1	23.1 µM (active)
COCC1CCN(C(=O)c2ccc3oc(Cc4ccccc4)nc3c2)C1 (stereo not given)	inactive
CC(Sc1nnc(-c2ccccc2F)n1C1CC1)C(N)=O (stereo not given)	inactive
Cc1ccc(S(=O)(=O)N2CCC(Oc3ccc(-n4cnnn4)cc3)CC2)cc1	inactive
O=C(NCCCO)C(=O)Nc1c2c(nn1-c1ccc(F)cc1)CSC2	inactive
Cc1ccc(COc2ccc(C(=O)NN)cc2)cc1	inactive
CNS(=O)(=O)c1cccc(C(=O)NCC2CCCCC2)c1	inactive
Cc1cc(NC(=O)COc2ccccc2C#N)no1	inactive

SMILES	Potency
O=C(C1CCCN(S(=O)(=O)c2ccccc2)C1)N1CCN(c2ccc(F)cc2)CC1 (stereo not given)	11.6 µM (active)
Cc1ccc(C(=O)NCCSc2c(C)[nH]c3ccccc23)cc1C	18.4 µM (active)
COc1ccc2oc(=O)c(C(=O)NCc3ccccn3)cc2c1	inactive
C=CCC[C@H](Cc1ccc(F)cc1)C(=O)OC[C@@H](Cc1c[nH]c2ccccc12)NC(=O)[C@H](CC=C)CC(=O)N[C@H](CO)Cc1ccccc1	5.8 µM (active)
COc1ccc(-c2c(C#N)cnc(C)c2C)c(O)c1OC	inactive
O=C(Nc1cc(Cl)ccc1N1CCOCC1)c1ccc(N2CCCC2=O)cc1	inactive
CCCCC(O)(CCCC)C(=O)NN(C(=O)CCl)c1ccccc1	14.6 µM (active)
CC(NC(=O)COc1cccnc1[N+](=O)[O-])c1ccc(Cl)cc1Cl (stereo not given)	inactive
COCCc1nn2c(=O)cc(COC(=O)c3cc(OC)c(OC)c(OC)c3)nc2s1	inactive
O=C(NC1CCCCC1)c1ccc2c(=O)n(CC3CCCO3)c(=O)[nH]c2c1 (stereo not given)	inactive
COc1ccc2[nH]c(C(=O)N3CCN(C)CC3)c(C)c2c1	inactive
COc1ccc(S(=O)(=O)N2CCN(C)CC2)c(C)c1	inactive
O=C(COC(=O)c1ncc(Cl)c(Cl)c1Cl)NC1CCS(=O)(=O)C1 (stereo not given)	inactive
Cc1ccc(CN2CCN(c3ncccn3)CC2)c(C)c1	inactive
CC(C)[C@H](NC(=O)c1ccccc1F)C(=O)Nc1cccc(S(=O)(=O)N2CCOCC2)c1	inactive
COc1cc2ccccc2cc1C(=O)Nc1nc(C)c(C(C)=O)s1	inactive
CC(Oc1ccccc1)C(=O)Nc1c2c(nn1-c1ccccc1)CS(=O)C2 (stereo not given)	inactive
CC(C)(C)Nc1c(-c2cccs2)nc2ccccn12	inactive
CSC1=N/C(=C\C=C\c2cccs2)C(=O)S1	14.6 µM (active)
O=C(C=CC(=O)Nc1ccc(F)cc1F)Nc1ccc(F)cc1F	inactive
COc1ccc(-c2cc(C(F)(F)F)nc(NCc3cccnc3)n2)cc1	inactive
CCN1C(=O)c2ccccc2Sc2ccc(NC(=O)Cc3ccc(OC)cc3)cc21	inactive
O=C(NC1=NCCS1)c1ccc(Cl)s1	inactive
CC(=O)Nc1ccc(C(=O)NNC(=O)CCCCC(=O)NNC(=O)c2ccc(NC(C)=O)cc2)cc1	inactive
O=C(c1cccc(C(=O)N2CCN(c3ccc(F)cc3)CC2)c1)N1CCN(c2ccc(F)cc2)CC1	14.6 µM (active)

— PubChem BioAssay AID686979 (National Center for Advancing Translational Sciences (NCATS), 2013)
